Structures can show the parent of a compound that is named as a salt.

The assay has as its system Saccharomyces cerevisiae BY4741 SeMeCo community. In words: z-score of subpopulation abundance vs DMSO median, subpopulation auxotrophic for HM; higher = larger share of this subpopulation than in DMSO controls. The following applies: 10 µM; 24 h; SM minimal medium; subpopulation (auxotrophy): HM. As for the experimental part: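 Fluorescent four-plasmid SeMeCo (self-establishing metabolically cooperating S. cerevisiae BY4741 community; plasmids pH-mRuby2, pL-mWasabi, pU-eCFP, pM-TagRFP657) was grown 24 h in minimal SM medium with each Selleck FDA-approved drug at 10 µM in 384-well plates. Cells were fixed and imaged by high-content confocal microscopy. For each auxotrophic subpopulation (and the prototroph), a z-score gives the deviation from the DMSO vehicle-control population median.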
As for `Nc1c(CC(=O)O)cccc1C(=O)c1ccc(Br)cc1` [Bromfenac Sodium], the “z-score of subpopulation abundance” value is -0.15. With `CO[C@H]1C[C@@H]2CC[C@@H](C)[C@@](O)(O2)C(=O)C(=O)N2CCCC[C@H]2C(=O)O[C@H]([C@H](C)C[C@@H]2CC[C@@H](OC(=O)C(C)(CO)CO)[C@H](OC)C2)CC(=O)[C@H](C)/C=C(\C)[C@@H](O)[C@@H](OC)C(=O)[C@H](C)C[C@H](C)/C=C/C=C/C=C/1C` the figure was 23.9; with `O=C(O)Cc1ccccc1Nc1c(Cl)cccc1Cl` [Diclofenac acid], 0.14.

For `CC(=O)Oc1ccc(C(=C2CCCCC2)c2ccc(OC(C)=O)cc2)cc1` [Cyclofenil], the “z-score of subpopulation abundance” value was -0.93. Then `CN[C@H]1CC[C@@H](c2ccc(Cl)c(Cl)c2)c2ccccc21` [Sertraline HCl], with -0.87; and `CC(=O)OC(C)C[N+](C)(C)C` (stereo not given) [Methacholine chloride], with 0.64; and `O=C(CCCN1CC=C(n2c(=O)[nH]c3ccccc32)CC1)c1ccc(F)cc1` [Droperidol], with 0.2.

As to `COc1ccc(Cc2cnc(N)nc2N)cc1OC` [Diaveridine], the “z-score of subpopulation abundance” value is -0.29.

For `COC(=O)Nc1nc2cc(Sc3ccccc3)ccc2[nH]1` [Fenbendazole], the “z-score of subpopulation abundance” value came out at 0.22. With `C[N+]1(C)[C@@H]2C[C@@H](OC(=O)C(O)(c3cccs3)c3cccs3)C[C@H]1[C@@H]1O[C@@H]12` [Tiotropium Bromide hydrate] the figure was -0.06.

Regarding `O=C(O)c1cc(O)c2c(c1)[C@H]([C@H]1c3cc(C(=O)O)cc(O)c3C(=O)c3c(O[C@@H]4O[C@H](CO)[C@@H](O)[C@H](O)[C@H]4O)cccc31)c1cccc(O[C@@H]3O[C@H](CO)[C@@H](O)[C@H](O)[C@H]3O)c1C2=O` [Sennoside A], the “z-score of subpopulation abundance” value was -1.46.

Regarding `O=C(O)c1cc(-c2ccc(F)cc2F)ccc1O` [Diflunisal], the “z-score of subpopulation abundance” value is -1.55. With `CO[C@H]1O[C@@H]2O[C@@]3(C)CC[C@H]4[C@H](C)CC[C@@H]([C@H]1C)[C@@]24OO3` [Artemether] the figure was -2. `CN(C)C(=O)COC(=O)Cc1ccc(OC(=O)c2ccc(NC(=N)N)cc2)cc1` [Camostat Mesilate]: the “z-score of subpopulation abundance” value was -0.32. For `CCCCCC(=O)O[C@]1(C(C)=O)CC[C@H]2[C@@H]3CCC4=CC(=O)CC[C@]4(C)[C@H]3CC[C@@]21C` [Hydroxyprogesterone caproate], the “z-score of subpopulation abundance” value was determined as 1.31. Regarding `CCCCCNC(=N)N/N=C/c1c[nH]c2ccc(OC)cc12` [Tegaserod Maleate], the “z-score of subpopulation abundance” value worked out at 1.48. With `CC(=O)O[C@H]1C[C@@]2(C)[C@@H](C[C@@H](O)[C@H]3[C@@]4(C)CC[C@@H](O)[C@@H](C)[C@@H]4CC[C@@]32C)/C1=C(\CCC=C(C)C)C(=O)O` [Fusidate Sodium] the figure was 0.57. Then `CC1=C(C(=O)O)N2C(=O)[C@@H](NC(=O)[C@H](N)c3ccccc3)[C@H]2SC1` [Cephalexin], with 1.28; and `Nc1ccc(S(N)(=O)=O)cc1` [Sulfanilamide], with -0.8; and `COc1ccc2cc([C@H](C)C(=O)O)ccc2c1` [Naproxen], with -0.37. Then `CC[N+](CC)(CC)CCOc1cccc(OCC[N+](CC)(CC)CC)c1OCC[N+](CC)(CC)CC` [Gallamine Triethiodide], with -0.01; and `N=C(N)NC(=O)c1nc(Cl)c(N)nc1N` [Amiloride HCl dihydrate], with 1.29.

With `O=C(O[C@@H]1C[C@@H]2C[C@H]3C[C@H](C1)N2CC3=O)c1c[nH]c2ccccc12` [Dolasetron Mesylate], the “z-score of subpopulation abundance” value stood at 1.09. Then `CC[N+](CC)(CC)CC` [Tetraethylammonium bromide], with 0.22; and `CCN(CC)C(=O)N1CCN(C)CC1` [Diethylcarbamazine citrate], with -0.19. Then `C=CCCCCCCCCC(=O)[O-].C=CCCCCCCCCC(=O)[O-].[Zn+2]` [Zinc Undecylenate], with -2.65; and `CC(C)[C@H]1CC[C@H](C(=O)N[C@H](Cc2ccccc2)C(=O)O)CC1` [Nateglinide], with 0.65; and `COc1ccc(C(C)=O)c(O)c1` [Paeonol], with -0.35. In the case of `O=C1[C@H]2CCCC[C@H]2C(=O)N1CCCCN1CCN(c2nsc3ccccc23)CC1` [Perospirone hydrochloride], the “z-score of subpopulation abundance” value was -0.27. With `CN(C/C=C/C#CC(C)(C)C)Cc1cccc2ccccc12` [Terbinafine HCl] the figure was -0.78; with `CN1CCCN=C1/C=C/c1cccs1` [Pyrantel Pamoate], 0.03; with `O=C1CC2(CCCC2)CC(=O)N1CCCCN1CCN(c2ncccn2)CC1` [Buspirone HCl], -0.83.

On to `NS(=O)(=O)Cc1noc2ccccc12` [Zonisamide], for which the “z-score of subpopulation abundance” value turned out to be 0.69. Consider `Cc1cc(/C=C/c2ccc3cc(N(C)C)ccc3[n+]2C)c(C)n1-c1ccccc1` [pyrvinium], for which the “z-score of subpopulation abundance” value is -0.29. With `CC(C[N+](C)(C)C)OC(N)=O` (stereo not given) [Bethanechol chloride] the figure was 0.07; with `CCc1c2c(nc3ccc(OC(=O)N4CCC(N5CCCCC5)CC4)cc13)-c1cc3c(c(=O)n1C2)COC(=O)[C@]3(O)CC` [Irinotecan HCl Trihydrate], 0.47. With `CC1CCc2c(N3CCC(O)CC3)c(F)cc3c(=O)c(C(=O)O)cn1c23` (stereo not given) [Nadifloxacin] the figure was 0; with `CCCCc1oc2ccc(NS(C)(=O)=O)cc2c1C(=O)c1ccc(OCCCN(CCCC)CCCC)cc1` [Dronedarone HCl], 1.04. Then `C[C@@H]1[C@H](O)[C@@H](C)/C=C/C=C/C=C/C=C/C=C/C=C/C=C/[C@H](O[C@@H]2O[C@H](C)[C@@H](O)[C@H](N)[C@@H]2O)C[C@@H]2O[C@](O)(C[C@@H](O)C[C@@H](O)[C@H](O)CC[C@@H](O)C[C@@H](O)CC(=O)O[C@H]1C)C[C@H](O)[C@H]2C(=O)O` [Amphotericin B], with 0.42. With `O=C(O)CCc1nc(-c2ccccc2)c(-c2ccccc2)o1` [Oxaprozin], the “z-score of subpopulation abundance” value was -0.83.
